Experimental data reported in the supplement of paper PMC11732987, “Enantioselective OTUD7B fragment discovery through chemoproteomics screening and high-throughput optimisation” (Communications Chemistry, 2025).
A number with no mark means an inactive call.

Legend:
Test in all cases: log2 ratio of Biotin-Ahx-Ub-VS probe labelling (fragment/DMSO); higher = less target engagement (more negative = stronger competition), active = hit call of the paper (q ≤ 0.05, log2 ratio ≤ -1)
Details in all cases: compound concentration: 200 uM; treatment time: 3 h
[1] = biological target: T1, OTUD6B (UniProt Q8N6M0)
T1 sequence (whole entry): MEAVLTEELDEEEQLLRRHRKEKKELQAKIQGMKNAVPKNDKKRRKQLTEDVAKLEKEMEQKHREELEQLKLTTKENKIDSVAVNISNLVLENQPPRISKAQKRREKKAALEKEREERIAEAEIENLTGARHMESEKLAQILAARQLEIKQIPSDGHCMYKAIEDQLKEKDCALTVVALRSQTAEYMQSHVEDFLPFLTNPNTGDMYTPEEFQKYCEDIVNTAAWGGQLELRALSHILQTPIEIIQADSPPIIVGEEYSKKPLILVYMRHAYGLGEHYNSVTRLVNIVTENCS
Procedure, shortened: (§1)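 Using Biotin-Ahx-Ub-VS at 0.5 µM final for 1 h, DUBs were labelled in HEK293T lysate (495 µg per sample) that had first been treated in triplicate with fragment at 200 µM or vehicle for 3 h. NeutrAvidin enrichment, LysC and trypsin digestion and diaPASEF LC-MS/MS followed. Spectronaut label-free quantities were global-median-normalised. Values are average log2 fragment/vehicle ratios by unpaired t-test, using proteins with ≥2 unique peptides.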

[2] = biological target: T2, OTUD7B (UniProt Q6GQQ9)
T2 sequence (whole entry): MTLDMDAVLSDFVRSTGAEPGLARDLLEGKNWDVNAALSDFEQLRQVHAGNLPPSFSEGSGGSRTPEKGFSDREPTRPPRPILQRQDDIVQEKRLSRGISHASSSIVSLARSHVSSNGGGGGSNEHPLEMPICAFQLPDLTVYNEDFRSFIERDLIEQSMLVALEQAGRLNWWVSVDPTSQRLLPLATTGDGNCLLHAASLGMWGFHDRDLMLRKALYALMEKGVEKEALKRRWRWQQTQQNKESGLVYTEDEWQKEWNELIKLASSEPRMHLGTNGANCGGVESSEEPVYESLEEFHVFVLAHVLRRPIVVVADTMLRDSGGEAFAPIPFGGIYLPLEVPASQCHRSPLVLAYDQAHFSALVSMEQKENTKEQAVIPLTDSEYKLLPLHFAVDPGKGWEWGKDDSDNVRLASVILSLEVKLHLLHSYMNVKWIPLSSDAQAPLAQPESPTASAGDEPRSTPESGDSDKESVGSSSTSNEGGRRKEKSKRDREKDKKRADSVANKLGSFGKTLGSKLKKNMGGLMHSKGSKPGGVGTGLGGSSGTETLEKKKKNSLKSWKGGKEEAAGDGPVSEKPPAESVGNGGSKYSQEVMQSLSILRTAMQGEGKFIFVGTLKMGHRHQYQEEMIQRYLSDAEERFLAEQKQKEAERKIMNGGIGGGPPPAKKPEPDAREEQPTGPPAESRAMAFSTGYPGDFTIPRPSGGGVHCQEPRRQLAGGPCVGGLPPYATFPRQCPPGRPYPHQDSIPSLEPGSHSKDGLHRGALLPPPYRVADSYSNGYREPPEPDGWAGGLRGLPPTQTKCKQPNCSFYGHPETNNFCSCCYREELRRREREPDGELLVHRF
Procedure, shortened: as §1

[3] = biological target: PRPF8 (UniProt Q6P2Q9)
Procedure, shortened: as §1

[4] = biological target: T3, PSMD7 (UniProt P51665)
T3 sequence (whole entry): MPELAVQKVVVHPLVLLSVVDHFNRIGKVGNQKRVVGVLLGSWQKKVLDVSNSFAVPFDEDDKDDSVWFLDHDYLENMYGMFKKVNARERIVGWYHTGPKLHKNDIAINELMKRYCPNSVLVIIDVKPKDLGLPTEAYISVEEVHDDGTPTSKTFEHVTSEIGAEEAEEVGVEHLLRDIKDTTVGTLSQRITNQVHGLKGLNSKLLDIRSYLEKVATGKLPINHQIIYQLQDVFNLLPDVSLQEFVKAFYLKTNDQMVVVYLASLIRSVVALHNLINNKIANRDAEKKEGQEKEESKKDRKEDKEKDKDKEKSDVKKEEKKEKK
Procedure, shortened: as §1

[5] = biological target: UCHL1 (UniProt P09936)
Chain of UCHL1 (P09936 whole entry, looked up): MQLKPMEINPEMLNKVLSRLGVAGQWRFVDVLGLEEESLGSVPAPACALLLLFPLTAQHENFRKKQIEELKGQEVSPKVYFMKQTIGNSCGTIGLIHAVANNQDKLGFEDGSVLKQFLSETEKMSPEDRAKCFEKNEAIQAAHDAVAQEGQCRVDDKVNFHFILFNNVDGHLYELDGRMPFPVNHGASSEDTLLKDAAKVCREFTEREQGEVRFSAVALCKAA
Procedure, shortened: as §1

[6] = biological target: T4, UCHL3 (UniProt P15374)
T4 sequence (whole entry): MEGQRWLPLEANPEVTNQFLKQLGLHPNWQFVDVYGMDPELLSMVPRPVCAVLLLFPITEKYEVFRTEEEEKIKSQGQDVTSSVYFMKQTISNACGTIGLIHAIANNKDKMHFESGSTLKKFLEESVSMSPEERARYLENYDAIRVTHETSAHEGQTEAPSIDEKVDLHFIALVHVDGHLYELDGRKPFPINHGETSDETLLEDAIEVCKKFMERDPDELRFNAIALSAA
Procedure, shortened: as §1

[7] = biological target: T5, UCHL5 (UniProt Q9Y5K5)
T5 sequence (whole entry): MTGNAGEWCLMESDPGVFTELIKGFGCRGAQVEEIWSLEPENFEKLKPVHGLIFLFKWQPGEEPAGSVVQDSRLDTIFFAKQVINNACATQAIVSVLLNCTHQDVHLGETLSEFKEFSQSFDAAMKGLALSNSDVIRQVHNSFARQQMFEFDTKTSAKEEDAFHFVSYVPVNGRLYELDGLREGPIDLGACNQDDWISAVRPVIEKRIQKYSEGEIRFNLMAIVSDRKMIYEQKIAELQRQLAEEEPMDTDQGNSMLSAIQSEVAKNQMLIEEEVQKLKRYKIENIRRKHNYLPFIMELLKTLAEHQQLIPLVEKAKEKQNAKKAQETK
Procedure, shortened: as §1

[8] = biological target: USP10 (UniProt Q14694)
Chain of USP10 (Q14694 whole entry): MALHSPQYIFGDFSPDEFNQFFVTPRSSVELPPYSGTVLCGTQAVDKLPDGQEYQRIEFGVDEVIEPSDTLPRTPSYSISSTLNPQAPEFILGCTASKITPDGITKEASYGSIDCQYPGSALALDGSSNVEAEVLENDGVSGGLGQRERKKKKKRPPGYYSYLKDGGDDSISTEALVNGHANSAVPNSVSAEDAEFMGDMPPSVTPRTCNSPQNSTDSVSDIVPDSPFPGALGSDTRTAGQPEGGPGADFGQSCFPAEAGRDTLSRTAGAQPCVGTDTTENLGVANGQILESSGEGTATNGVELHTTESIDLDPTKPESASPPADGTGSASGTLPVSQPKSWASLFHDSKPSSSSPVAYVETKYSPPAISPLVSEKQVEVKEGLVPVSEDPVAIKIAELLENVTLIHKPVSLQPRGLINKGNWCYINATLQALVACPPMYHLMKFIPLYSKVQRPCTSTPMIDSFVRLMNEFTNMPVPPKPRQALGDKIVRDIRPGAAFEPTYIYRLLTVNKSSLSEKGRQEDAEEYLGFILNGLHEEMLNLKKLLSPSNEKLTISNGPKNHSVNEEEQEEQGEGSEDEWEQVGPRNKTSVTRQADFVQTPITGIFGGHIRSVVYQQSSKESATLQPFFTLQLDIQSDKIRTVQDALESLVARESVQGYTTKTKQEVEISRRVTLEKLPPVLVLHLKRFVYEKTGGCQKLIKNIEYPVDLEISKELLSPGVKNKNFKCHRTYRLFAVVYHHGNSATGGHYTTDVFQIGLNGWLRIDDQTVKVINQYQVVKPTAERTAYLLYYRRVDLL
Procedure, shortened: as §1

[9] = biological target: T6, USP15 (UniProt Q9Y4E8)
T6 sequence (whole entry): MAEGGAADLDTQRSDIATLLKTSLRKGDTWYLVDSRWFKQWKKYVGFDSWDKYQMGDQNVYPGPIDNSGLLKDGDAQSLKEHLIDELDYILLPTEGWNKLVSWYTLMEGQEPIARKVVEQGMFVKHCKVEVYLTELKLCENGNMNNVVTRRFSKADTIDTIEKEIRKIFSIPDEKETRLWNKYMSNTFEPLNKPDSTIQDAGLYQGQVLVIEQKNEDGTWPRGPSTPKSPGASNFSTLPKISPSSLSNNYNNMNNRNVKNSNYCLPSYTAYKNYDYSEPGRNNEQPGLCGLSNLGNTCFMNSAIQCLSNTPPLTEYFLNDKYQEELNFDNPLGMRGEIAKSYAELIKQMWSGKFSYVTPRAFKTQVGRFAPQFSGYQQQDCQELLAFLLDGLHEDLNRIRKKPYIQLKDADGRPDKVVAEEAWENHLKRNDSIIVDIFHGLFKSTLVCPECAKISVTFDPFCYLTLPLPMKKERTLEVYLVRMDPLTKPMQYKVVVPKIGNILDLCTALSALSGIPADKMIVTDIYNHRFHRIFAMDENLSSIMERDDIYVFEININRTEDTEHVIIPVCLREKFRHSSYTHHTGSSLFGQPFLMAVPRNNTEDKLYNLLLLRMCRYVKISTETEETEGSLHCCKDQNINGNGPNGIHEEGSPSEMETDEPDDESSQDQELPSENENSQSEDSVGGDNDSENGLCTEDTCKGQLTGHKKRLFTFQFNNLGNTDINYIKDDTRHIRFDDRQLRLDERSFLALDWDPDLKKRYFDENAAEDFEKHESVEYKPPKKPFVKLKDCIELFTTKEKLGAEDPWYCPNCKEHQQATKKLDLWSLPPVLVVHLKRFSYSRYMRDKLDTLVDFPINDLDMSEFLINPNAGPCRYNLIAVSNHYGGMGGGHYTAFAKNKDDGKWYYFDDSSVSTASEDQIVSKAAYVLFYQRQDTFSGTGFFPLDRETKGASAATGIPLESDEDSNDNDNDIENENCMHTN
Procedure, shortened: as §1

NS(=O)(=O)c1ccc(Cl)c(NC(=O)CCl)c1
log2 ratio of Biotin-Ahx-Ub-VS probe labelling [1]: -0.573 | log2 ratio of Biotin-Ahx-Ub-VS probe labelling [2]: -1.63 (active) | log2 ratio of Biotin-Ahx-Ub-VS probe labelling [3]: -0.153 | log2 ratio of Biotin-Ahx-Ub-VS probe labelling [4]: -0.125 | log2 ratio of Biotin-Ahx-Ub-VS probe labelling [5]: -1.51 (active) | log2 ratio of Biotin-Ahx-Ub-VS probe labelling [6]: 0.209 | log2 ratio of Biotin-Ahx-Ub-VS probe labelling [7]: -0.489 | log2 ratio of Biotin-Ahx-Ub-VS probe labelling [8]: -0.299 | log2 ratio of Biotin-Ahx-Ub-VS probe labelling [9]: -0.166
